Laboratory results taken from PubChem BioAssay.

Columns and labels:
[1] = system: Botulinum neurotoxin type F light chain protease (Clostridium botulinum); test: Clostridium botulinum type F light chain protease inhibitors, microsphere substrate cleavage, validation (AID 588459); settings: multiplex microsphere protease substrate cleavage assay, flow cytometry; at 10 µM; hits give high values
[2] = molecular target: Botulinum neurotoxin type A (Clostridium botulinum) (UniProt P0DPI0); test: BoNT/A light chain protease inhibitors, biochemical, multiplex microsphere flow cytometry, validation set (AID 588460); settings: at 10 µM, hits give high values
Chain of Botulinum neurotoxin type A (Clostridium botulinum) (P0DPI0 whole entry, looked up): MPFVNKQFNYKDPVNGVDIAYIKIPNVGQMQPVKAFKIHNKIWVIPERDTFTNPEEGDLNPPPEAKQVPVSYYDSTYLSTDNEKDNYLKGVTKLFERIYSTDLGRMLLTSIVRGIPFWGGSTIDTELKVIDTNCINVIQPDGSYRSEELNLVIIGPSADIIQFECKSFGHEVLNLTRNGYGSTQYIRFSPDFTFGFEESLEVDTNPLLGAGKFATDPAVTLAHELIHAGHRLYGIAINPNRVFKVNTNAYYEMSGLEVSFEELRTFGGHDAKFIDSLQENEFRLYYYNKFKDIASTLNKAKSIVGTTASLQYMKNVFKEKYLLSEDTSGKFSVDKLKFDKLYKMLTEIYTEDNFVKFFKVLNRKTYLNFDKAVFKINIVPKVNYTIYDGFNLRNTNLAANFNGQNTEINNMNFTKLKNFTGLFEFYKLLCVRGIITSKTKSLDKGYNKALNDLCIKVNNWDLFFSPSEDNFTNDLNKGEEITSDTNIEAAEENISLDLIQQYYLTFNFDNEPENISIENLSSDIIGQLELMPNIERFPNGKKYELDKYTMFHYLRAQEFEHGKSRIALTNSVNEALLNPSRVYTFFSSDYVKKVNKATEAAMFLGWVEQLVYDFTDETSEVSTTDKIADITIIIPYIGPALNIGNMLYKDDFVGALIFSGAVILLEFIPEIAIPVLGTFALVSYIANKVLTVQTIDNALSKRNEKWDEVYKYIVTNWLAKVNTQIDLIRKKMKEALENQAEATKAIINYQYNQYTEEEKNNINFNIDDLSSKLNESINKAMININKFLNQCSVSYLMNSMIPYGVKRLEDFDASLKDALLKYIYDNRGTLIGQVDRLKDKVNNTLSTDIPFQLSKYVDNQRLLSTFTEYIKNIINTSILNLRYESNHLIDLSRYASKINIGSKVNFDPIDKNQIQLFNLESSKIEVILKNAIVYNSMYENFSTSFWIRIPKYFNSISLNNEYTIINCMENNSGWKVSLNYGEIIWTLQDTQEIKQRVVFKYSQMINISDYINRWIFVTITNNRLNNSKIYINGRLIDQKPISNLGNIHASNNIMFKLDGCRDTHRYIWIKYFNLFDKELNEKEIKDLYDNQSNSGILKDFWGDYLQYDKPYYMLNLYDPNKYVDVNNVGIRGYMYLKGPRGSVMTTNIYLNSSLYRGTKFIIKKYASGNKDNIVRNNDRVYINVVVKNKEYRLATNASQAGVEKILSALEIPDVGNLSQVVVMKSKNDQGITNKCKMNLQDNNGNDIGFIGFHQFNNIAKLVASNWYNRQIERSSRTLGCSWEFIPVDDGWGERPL

[3] = molecular target: Lethal factor (Bacillus anthracis) (UniProt P15917); test: Bacillus anthracis lethal factor inhibition, microsphere flow cytometry protease assay, validation at 10 µM (AID 588461); settings: multiplex microsphere protease cleavage assay, hits give high values
Chain of Lethal factor (Bacillus anthracis) (P15917 whole entry, looked up): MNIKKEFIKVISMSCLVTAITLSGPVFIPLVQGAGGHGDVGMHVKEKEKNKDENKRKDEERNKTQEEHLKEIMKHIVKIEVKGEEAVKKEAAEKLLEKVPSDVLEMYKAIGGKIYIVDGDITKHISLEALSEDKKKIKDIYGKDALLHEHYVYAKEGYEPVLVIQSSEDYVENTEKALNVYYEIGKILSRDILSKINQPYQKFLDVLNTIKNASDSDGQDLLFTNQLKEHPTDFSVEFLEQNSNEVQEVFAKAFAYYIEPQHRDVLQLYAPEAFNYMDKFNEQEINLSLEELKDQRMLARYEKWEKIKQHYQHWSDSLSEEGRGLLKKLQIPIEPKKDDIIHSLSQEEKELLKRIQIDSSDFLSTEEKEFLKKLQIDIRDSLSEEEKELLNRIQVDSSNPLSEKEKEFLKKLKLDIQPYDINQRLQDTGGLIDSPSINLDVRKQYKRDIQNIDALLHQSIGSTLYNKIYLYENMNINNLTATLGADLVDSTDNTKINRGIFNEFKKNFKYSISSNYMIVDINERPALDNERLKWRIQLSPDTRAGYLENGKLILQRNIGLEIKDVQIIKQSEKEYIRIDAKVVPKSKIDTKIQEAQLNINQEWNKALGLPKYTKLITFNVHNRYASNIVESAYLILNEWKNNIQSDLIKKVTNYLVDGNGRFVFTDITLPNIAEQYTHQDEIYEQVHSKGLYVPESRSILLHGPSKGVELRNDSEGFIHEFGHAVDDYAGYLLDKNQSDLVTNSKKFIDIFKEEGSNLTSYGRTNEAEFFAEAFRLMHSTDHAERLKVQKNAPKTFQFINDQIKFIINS

Measured: inhibition

Cn1c(=O)[nH]c2nnc(-c3ccc(Cl)c(Cl)c3)nc2c1=O
inactive: [1] -0.1% | [2] 0.4% | [3] -4.1%

O=C1C(Cc2ccccc2)NC(=S)N1c1ccccc1 (stereo not given)
inactive: [1] 3.8% | [2] 0.9% | [3] -7.8%

O=C(Oc1ccc2c3c(c(=O)oc2c1)CCCC3)c1ccco1
inactive: [1] -0.9% | [2] -1.1% | [3] -3.9%

CC1(C)CC(=O)c2cn3c(nc2C1)nc1ccccc13
inactive: [1] 1% | [2] -0.2% | [3] 0%

CC(=O)N1CCN2C(=O)C1CCCC(=O)c1cc(C(C)C)ccc12 (stereo not given)
inactive: [1] -1.6% | [2] -1.6% | [3] -5.3%

CC(C)(C)NCC(O)COc1cccc2c1C[C@H](O)[C@H](O)C2 (stereo not given in full)
inactive: [1] -2.3% | [2] 0.4% | [3] 1.6%

CC(=O)Oc1ccc(C(c2ccc(OC(C)=O)cc2)c2ccccn2)cc1
inactive: [1] 1.2% | [2] -0.3% | [3] -2.2%

COc1cc2c(cc1OC)C(C)=NC1(CCCCC1)C2
inactive: [1] 9.8% | [2] 4.8% | [3] -0.4%

COc1ccc(C(=O)COc2ccc(F)cc2)c(O)c1
inactive: [1] 1% | [2] -1.3% | [3] -9.8%

CCCNC(=O)NS(=O)(=O)c1ccc(Cl)cc1
inactive: [1] 5.6% | [2] -0.4% | [3] -1%

O=C(NCC1CCCO1)c1ccc(OC2CCN(C(=O)C3CC3)CC2)cc1 (stereo not given)
inactive: [1] 0.8% | [2] 0.5% | [3] -2.8%

Cc1cc(C(C)(C)C)c(O)c(C)c1CC1=NCCN1
inactive: [1] 0.7% | [2] -1.1% | [3] 3.7%

CCOC(=O)NN1C(=O)c2ccccc2NC1c1ccc(OC)c(OC)c1 (stereo not given)
inactive: [1] 1.5% | [2] -0.6% | [3] -2%

O=C1Nc2ccc3sc4ccccc4c3c2C1=O
inactive: [1] -1.1% | [2] -0.8% | [3] 1.4%

COc1c2occc2c(OC)c2c(=O)cc(C)oc12
inactive: [1] -0.3% | [2] -1.1% | [3] 4.5%

O=C(c1ccc(O)cc1)c1ccc(O)cc1O
inactive: [1] -0.9% | [2] 1.3% | [3] -0.6%

Cc1ccccc1OCC(O)CN1CCN(C)CC1 (stereo not given)
inactive: [1] 1% | [2] -0.4% | [3] -2.2%

Cc1ccc2c(c1)OC(=O)CC2c1ccccc1 (stereo not given)
inactive: [1] -4.2% | [2] -1.1% | [3] -4.4%

Cc1ccc(C)c(OCCCC(C)(C)C(=O)O)c1
inactive: [1] 1.7% | [2] -0.3% | [3] 1.8%

CC(C)(C)C(=O)Nc1cccc(OC(F)(F)C(F)Cl)c1 (stereo not given)
inactive: [1] 3.3% | [2] 0% | [3] -6%

COC1CCCCC1Nc1ccc(C)c(C)c1 (stereo not given)
inactive: [1] 1.5% | [2] -0.1% | [3] -5.5%

CC(=O)O[C@]1(C(C)=O)CC[C@H]2[C@@H]3C[C@H](C)C4=CC(=O)CC[C@]4(C)[C@H]3CC[C@@]21C
inactive: [1] 0.4% | [2] -1.6% | [3] -5.5%

COc1ccccc1-c1c(C(F)(F)F)oc2cc(OC(=O)c3ccc([N+](=O)[O-])cc3)ccc2c1=O
inactive: [1] 0.7% | [2] -0.5% | [3] 3.7%

O=C(NCCc1cccc(F)c1)[C@@H]1CSC2c3ccccc3C(=O)N21 (stereo not given in full)
inactive: [1] 0.2% | [2] -0.3% | [3] 0.6%

N=c1nc(N2CCCCC2)cc(N)n1O
inactive: [1] -2.3% | [2] -0.7% | [3] 0.9%

CC(=O)N(CCC(Cc1ccccc1)c1ccco1)Cc1ccco1 (stereo not given)
inactive: [1] 1.4% | [2] 1.7% | [3] 0.3%

COc1ccccc1N1C(=O)C2CC(C)=C(C)CC2C1=O (stereo not given)
inactive: [1] -2.6% | [2] -0.4% | [3] 3.9%

Cc1cc(O)c2/c(=N\N)c(-c3csc(C)n3)coc2c1
inactive: [1] -0.4% | [2] -1% | [3] 2.2%

CC[N+](C)(C)Cc1ccccc1Br
inactive: [1] 2.1% | [2] -0.1% | [3] 0.6%

CC(=O)NC(Cc1ccccc1)C(=O)OCC(=O)c1ccccc1 (stereo not given)
inactive: [1] -2.6% | [2] -1.5% | [3] -3.3%
